From PubChem BioAssay (Tox21)
Results filed as inconclusive are left out. Activity calls are given as the source filed them. Calls follow the shape of the dose curve; as a rule, active = well fitted curve in the direction sought with a large enough effect in the repeat runs; inconclusive = weak or mixed curves; inactive = no such curve, though single readings can be large; an effect the other way counts as inactive or inconclusive.

Assays:
[1] = A CellTox Green Cytotoxicity Assay to monitor cytotoxicity in HepG2 cells - 0 hour (AID 1224882); also: nearly all actives have a fitted effect of over 35% in size; also: potency is read from the fitted curve at half-maximal effect
Summary of the method: (§1)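 Using 1536-well format, dye-containing HepG2 suspension was seeded, allowed 5 h at 37 C/5% CO2, dosed by pintool with compounds, positive and negative controls, and imaged for fluorescence across 40 h.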

[2] = A CellTox Green Cytotoxicity Assay to monitor cytotoxicity in HEK293 cells - 8 hour (AID 1224884); also: nearly all actives have a fitted effect of over 35% in size
Summary of the method: (§2)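 Fluorescence intensity, read at 0, 8, 16, 24, 32 and 40 h of compound treatment, reflected dye binding to DNA of dead HEK293 cells; compounds (23 nL, DMSO) were added 5 h after plating cells with reagent.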

[3] = qHTS RealTime-Glo MT Cell Viability Assay in HepG2 cells - 16 hour (AID 1224885); also: nearly all actives have a fitted effect of over 50% in size
Summary of the method: (§3)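 Compound treatment began 5 h after plating HepG2 cells (600/well) with NanoLuc luciferase and prosubstrate. Plates stayed at 37 C for 40 h; luminescence was captured at six time points, 0 h through 40 h.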

[4] = qHTS RealTime-Glo MT Cell Viability Assay in HEK293 cells - 24 hour (AID 1224886); also: nearly all actives have a fitted effect of over 50% in size; also: potency is read from the fitted curve at half-maximal effect
Summary of the method: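 Quantitative high-throughput screen of the Tox21 10K library in HEK293: cells and RealTime-Glo reagents plated together, compound added at 5 h, luminescence monitored through 40 h at 37 C.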

[5] = qHTS RealTime-Glo MT Cell Viability Assay in HEK293 cells - 8 hour (AID 1224887); also: nearly all actives have a fitted effect of over 50% in size; also: potency is read from the fitted curve at half-maximal effect
Summary of the method: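 Viable HEK293 cells reduce a cell-permeant prosubstrate; the product diffuses out and is consumed by NanoLuc in the medium to give light. Compounds went in after a 5 h incubation and plates were read over the treatment course.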

[6] = A CellTox Green Cytotoxicity Assay to monitor cytotoxicity in HEK293 cells - 16 hour (AID 1224888); also: nearly all actives have a fitted effect of over 35% in size; also: potency is read from the fitted curve at half-maximal effect
Summary of the method: as §2

[7] = qHTS RealTime-Glo MT Cell Viability Assay in HepG2 cells - 0 hour (AID 1224889); also: nearly all actives have a fitted effect of over 50% in size; also: potency is read from the fitted curve at half-maximal effect
Summary of the method: as §3

[8] = A CellTox Green Cytotoxicity Assay to monitor cytotoxicity in HepG2 cells - 8 hour (AID 1224890); also: nearly all actives have a fitted effect of over 45% in size
Summary of the method: as §1

[9] = qHTS assay to identify small molecule antagonists of the estrogen receptor alpha (ER-alpha) signaling pathway using the BG1 cell line in the presence of 0.1 nM 17-beta-estradiol - cell viability counter screen (AID 1259241); also: nearly all actives have a fitted effect of over 40% in size; also: potency is read from the fitted curve at half-maximal effect
Summary of the method: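 Cytotoxicity counter-screen: live-cell protease activity measured by fluorescence (30 min reagent step) in the same wells. Cells were VM7Luc4E2 with endogenous ER-alpha and ERE-driven luciferase, treated 22 hr at 37C alongside 0.1 nM 17beta-estradiol final.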

[10] = A CellTox Green Cytotoxicity Assay to monitor cytotoxicity in HepG2 cells - 32 hour (AID 1224883); also: nearly all actives have a fitted effect of over 50% in size; also: potency is read from the fitted curve at half-maximal effect
Summary of the method: as §1

Measured: Potency

Oc1ccc2c(c1)OCO2
inactive: [1] | [2] | [3] | [4] | [5] | [6] | [7] | [8] | [9]

CN1CCN(C2=Nc3cc(Cl)ccc3Nc3ccccc32)CC1
active: [10] 23.9 µM | [6] 4.25 µM
inactive: [1] | [5] | [7] | [9]

CCOC(=O)[C@H](CCc1ccccc1)N[C@H]1CCc2ccccc2N(CC(=O)O)C1=O
active: [10] 26.8 µM
inactive: [1] | [6] | [9]

CCN(CC)CCOc1ccc2c(c1)C(=O)c1cc(OCCN(CC)CC)ccc1-2
active: [4] 10.7 µM
inactive: [1] | [2] | [3] | [5] | [6] | [7] | [8] | [9]

CC(C)CCCC(C)CCO (stereo not drawn)
inactive: [1] | [2] | [3] | [4] | [5] | [6] | [7] | [8] | [9]

CCOC(=O)CC(=O)c1cc(F)c(Cl)nc1Cl
inactive: [1] | [10] | [3] | [5] | [7] | [8] | [9]

O=C1c2cccc(O)c2C(=O)c2c(O)cc(CO)cc21
inactive: [1] | [10] | [3] | [6] | [7] | [8] | [9]

CCOC(=S)SSC(=S)OCC
inactive: [1] | [2] | [3] | [4] | [5] | [6] | [7] | [8] | [9]

CN(C)CC/C=C1\c2ccccc2COc2ccccc21
inactive: [1] | [2] | [3] | [4] | [5] | [6] | [7] | [8] | [9]

CC(C)c1ccccc1C(C)C
inactive: [1] | [2] | [3] | [4] | [5] | [6] | [7] | [8] | [9]

CC(=O)O[C@@H]1C(=O)O[C@@H]2[C@H]1OC(=O)[C@@H]2OC(C)=O
inactive: [1] | [2] | [3] | [4] | [5] | [6] | [7] | [8] | [9]

O=C(O)c1cccc(N(Cc2cccnc2)c2ccc(OC(F)F)c(OC(F)F)c2)c1
inactive: [1] | [10] | [4] | [5] | [6] | [8] | [9]
active: [7] 17.4 µM

CCCCCCCCCCCCCCCC(=O)OC/C=C(C)/C=C/C=C(C)/C=C/C1=C(C)CCCC1(C)C
inactive: [1] | [2] | [3] | [4] | [5] | [6] | [7] | [8] | [9]

Cc1cccc(OCCOc2cccc(C)c2)c1
inactive: [1] | [2] | [3] | [4] | [5] | [6] | [7] | [8] | [9]

CCCCCCCCCC(=O)OCC
inactive: [1] | [2] | [3] | [4] | [5] | [6] | [7] | [8] | [9]

CC(C)(Oc1ccc(Cl)cc1)C(=O)OCCCOC(=O)C(C)(C)Oc1ccc(Cl)cc1
inactive: [1] | [10] | [3] | [6] | [7] | [8] | [9]

O=S(=O)(O)c1ccc(O)c2ncccc12
inactive: [1] | [2] | [3] | [4] | [5] | [6] | [7] | [8] | [9]

CC(=O)/C=C/C1C(C)=CCCC1(C)C (stereo not drawn)
inactive: [1] | [2] | [3] | [4] | [5] | [6] | [7] | [8] | [9]

CCCCCCCCN(C)C
inactive: [1] | [2] | [3] | [4] | [5] | [6] | [7] | [8] | [9]

S=C(S)NCCNC(=S)S
inactive: [1] | [2] | [3] | [4] | [5] | [6] | [7] | [8] | [9]

CC(C(=O)O)c1ccc(C(=O)c2ccccc2)s1 (stereo not drawn)
inactive: [1] | [2] | [3] | [4] | [5] | [6] | [7] | [8] | [9]

CN1CCC(OC(c2ccccc2)c2ccccc2)CC1
inactive: [1] | [2] | [3] | [4] | [5] | [6] | [7] | [8] | [9]

CCCCOC(=O)c1ccccc1C(=O)OCC(CC)CCCC (stereo not drawn)
inactive: [1] | [3] | [4] | [5] | [6] | [7] | [8] | [9]

CCOc1ccc(NC(=O)CC(C)=O)cc1
inactive: [1] | [2] | [3] | [4] | [5] | [6] | [7] | [9]

c1ccc(-c2nc[nH]c2-c2ccccc2)cc1
inactive: [2] | [3] | [4] | [5] | [6] | [7] | [9]

Cn1sccc1=O
inactive: [1] | [2] | [3] | [4] | [5] | [6] | [7] | [9]

NC(N)=N/N=C/c1c(Cl)cccc1Cl
inactive: [1] | [2] | [3] | [4] | [5] | [6] | [8]

Oc1ccc(Cc2ccccc2)cc1
inactive: [1] | [2] | [3] | [7] | [8] | [9]
active: [4] 36 µM | [5] 22.7 µM

C=CC(C)(CCC=C(C)C)OC(=O)c1ccccc1 (stereo not drawn)
inactive: [1] | [3] | [4] | [5] | [7] | [8] | [9]

CCCCc1cc2ccccc2c(OCCN(C)C)n1
inactive: [1] | [3] | [5] | [6] | [7] | [8] | [9]

CCN(CC)C(C)CN1c2ccccc2Sc2ccccc21 (stereo not drawn)
inactive: [1] | [2] | [3] | [5] | [6] | [7] | [8] | [9]

CN(C)CCCNCCCN
inactive: [1] | [2] | [3] | [4] | [5] | [6] | [7] | [9]

CC(=O)N(O)CCCCCNC(=O)CCC(=O)N(O)CCCCCNC(=O)CCC(=O)N(O)CCCCCN
inactive: [1] | [2] | [3] | [5] | [6] | [7] | [8] | [9]

CCCCCOC(=O)c1ccc(O)cc1
active: [4] 44.2 µM | [5] 44.2 µM
inactive: [1] | [2] | [3] | [7] | [9]

CCCCOc1cc(C(=O)OCCN(CC)CC)ccc1N
inactive: [2] | [3] | [4] | [5] | [6] | [7] | [9]

C1=Cc2ccccc2C1
inactive: [1] | [3] | [4] | [5] | [6] | [7] | [8] | [9]

CCCOc1ccc2nc(NC(=O)OC)[nH]c2c1
inactive: [1] | [2] | [3] | [5] | [6] | [7] | [8] | [9]

CC(=O)/C(C)=C/C1C(C)=CCCC1(C)C (stereo not drawn)
inactive: [1] | [3] | [4] | [5] | [7] | [8] | [9]
active: [6] 15.5 µM

CN(c1nccc(=O)[nH]1)C1CCN(c2nc3ccccc3n2Cc2ccc(F)cc2)CC1
inactive: [1] | [2] | [3] | [6] | [7] | [8] | [9]

COc1ccc([C@@H]2Sc3ccccc3N(CCN(C)C)C(=O)[C@@H]2OC(C)=O)cc1
inactive: [1] | [2] | [3] | [4] | [5] | [6] | [7] | [9]

CCCCCCCC/C=C\CCCCCCCC(N)=O
inactive: [1] | [3] | [5] | [6] | [7] | [8] | [9]

CCCC[C@H]1CN(CC2CCOCC2)C(=O)OC12CCN(C1(C)CCN(C(=O)c3c(C)ncnc3C)CC1)CC2
inactive: [1] | [3] | [4] | [5] | [6] | [8] | [9]

Cc1cccc(C(C)(C)C)c1O
inactive: [1] | [2] | [3] | [4] | [5] | [6] | [7] | [9]

COc1ccc2[nH]c(S(=O)Cc3ncc(C)c(OC)c3C)nc2n1 (stereo not drawn)
inactive: [1] | [2] | [3] | [4] | [5] | [6] | [7] | [8] | [9]

O=C(/C=C/c1ccc(O)c(O)c1)O[C@@H]1C[C@](O)(C(=O)O)C[C@@H](O)[C@H]1O
inactive: [1] | [3] | [4] | [5] | [6] | [7] | [8] | [9]

Cc1cc(C)c(S(=O)(=O)O)cc1N=Nc1cc(S(=O)(=O)O)c2ccccc2c1O
inactive: [1] | [2] | [3] | [6] | [7] | [8]
active: [9] 54.5 µM

CNCC[C@@H](Oc1ccccc1C)c1ccccc1
inactive: [10] | [2] | [3] | [4] | [5] | [6] | [8] | [9]

COc1cc(C(C)(C)C)c(O)c(C(C)(C)C)c1
inactive: [1] | [2] | [3] | [4] | [7] | [9]

CC1(C)CCC(C)(C)c2cc(NC(=O)c3ccc(C(=O)O)cc3)ccc21
inactive: [10] | [2] | [3] | [6] | [7] | [8] | [9]

O=S1(=O)c2cccc3cccc(c23)N1CCCN1CCN(c2ccc(F)cc2)CC1
inactive: [10] | [2] | [3] | [4] | [5] | [6] | [7] | [9]

O=C(O)Cn1c(C(=O)Nc2nc(-c3ccccc3Cl)cs2)cc2ccccc21
inactive: [1] | [3] | [4] | [5] | [6] | [8] | [9]

CCCCOc1ccc(CC(=O)NO)cc1
inactive: [1] | [2] | [3] | [6] | [7] | [8] | [9]
active: [5] 2.13 µM

CN(C)CCCOc1nn(Cc2ccccc2)c2ccccc12
inactive: [1] | [2] | [3] | [5] | [6] | [7] | [8] | [9]

CCCC(=O)OCC
inactive: [1] | [3] | [4] | [5] | [6] | [7] | [8] | [9]

c1ccc(OCc2ccc(CCCN3CCOCC3)cc2)cc1
inactive: [2] | [3] | [6] | [7]

O=C(O)[C@@H]1[C@H]2C[C@H]3c4[nH]c5ccccc5c4CCN3C[C@@H]2CC[C@@H]1O
active: [1] 10.7 µM
inactive: [3] | [4] | [5] | [6] | [7] | [9]

O=C(Nc1ccccc1)OCC(CN1CCCCC1)OC(=O)Nc1ccccc1 (stereo not drawn)
inactive: [2] | [3] | [6] | [7] | [8] | [9]
